The supplement of paper PMC10849652
Of roughly 8,800 targets only a part is listed; those with a hit were picked by preference. About 0.5% of all pairs of compound and target were hits.

Experiments:
Assay in all cases: log2 fold change, soluble protein after heating vs DMSO (PISA); higher = thermal stabilisation; K562 lysate, 10 uM; active = over 0.2 and 3.5 SD of the protein, either way, in both replicates (recomputed)
alvocidib = compound: CN1CC[C@H](c2c(O)cc(O)c3c(=O)cc(-c4ccccc4Cl)oc23)[C@H](O)C1 [alvocidib]
Procedure, shortened: (§1)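 Quantification was by TMTpro 16plex LC-MS/MS with equalised channel sums, applied to the supernatant after 21,000xg for 90 min. Samples were crude K562 extract at 1 mg/mL protein in PBS pH 7.4 with 1 mM MgCl2, treated with 10 μM compound for 30 min, heated for 3 min across 48°C-58°C, pooled and brought to 0.5% NP-40 at 4°C. Values are log-two fold changes in thermal stability relative to solvent controls, from duplicates.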

Tubastatin A = compound: CN1CCc2c(c3ccccc3n2Cc2ccc(C(=O)NO)cc2)C1 [Tubastatin A]
Procedure, shortened: as §1

[1] = compound: CNC(=O)C1=CC=CC=C1NC2=NC(=NC=C2Cl)NC3=C(C=C(C=C3)N4CCOCC4)OC
Procedure, shortened: as §1

defactinib = compound: CNC(=O)c1ccc(Nc2ncc(C(F)(F)F)c(NCc3nccnc3N(C)S(C)(=O)=O)n2)cc1 [defactinib]
Procedure, shortened: as §1

[2] = compound: CNc1nc(-c2ccc3c(N)n[nH]c3c2)cc(N2C[C@@H](C(=O)NC3CCCCC3)CC[C@H]2C)n1
Procedure, shortened: as §1

encorafenib = compound: COC(=O)N[C@@H](C)CNc1nccc(-c2cn(C(C)C)nc2-c2cc(Cl)cc(NS(C)(=O)=O)c2F)n1 [encorafenib]
Procedure, shortened: as §1

[3] = compound: COC(=O)[C@H](CCSC)NC(=O)C1=C(C=C(C=C1)NC[C@H](CS)N)C2=CC=CC=C2
Procedure, shortened: as §1

alisertib = compound: COc1cc(Nc2ncc3c(n2)-c2ccc(Cl)cc2C(c2c(F)cccc2OC)=NC3)ccc1C(=O)O [alisertib]
Procedure, shortened: as §1

[4] = compound: COc1cc2nc(-c3cc(F)ccc3O)nc(N[C@@H]3CNC[C@H]3C(C)(C)O)c2cc1OC
Procedure, shortened: as §1

gefitinib = compound: COc1cc2ncnc(Nc3ccc(F)c(Cl)c3)c2cc1OCCCN1CCOCC1 [gefitinib]
Procedure, shortened: as §1

lapatinib = compound: CS(=O)(=O)CCNCc1ccc(-c2ccc3ncnc(Nc4ccc(OCc5cccc(F)c5)c(Cl)c4)c3c2)o1 [lapatinib]
Procedure, shortened: as §1

pictilisib = compound: CS(=O)(=O)N1CCN(Cc2cc3nc(-c4cccc5[nH]ncc45)nc(N4CCOCC4)c3s2)CC1 [pictilisib]
Procedure, shortened: as §1

crizotinib = compound: C[C@@H](Oc1cc(-c2cnn(C3CCNCC3)c2)cnc1N)c1c(Cl)ccc(F)c1Cl [crizotinib]
Procedure, shortened: as §1

[5] = compound: C[C@H](C1=CC=C(C=C1)C(=O)NC2=C3C=CNC3=NC=C2)N
Procedure, shortened: as §1

duvelisib = compound: C[C@H](Nc1ncnc2nc[nH]c12)c1cc2cccc(Cl)c2c(=O)n1-c1ccccc1 [duvelisib]
Procedure, shortened: as §1

gandotinib = compound: Cc1cc(Nc2cc(CN3CCOCC3)c3nc(C)c(Cc4ccc(Cl)cc4F)n3n2)n[nH]1 [gandotinib]
Procedure, shortened: as §1

tozasertib = compound: Cc1cc(Nc2cc(N3CCN(C)CC3)nc(Sc3ccc(NC(=O)C4CC4)cc3)n2)n[nH]1 [tozasertib]
Procedure, shortened: as §1

doramapimod = compound: Cc1ccc(-n2nc(C(C)(C)C)cc2NC(=O)Nc2ccc(OCCN3CCOCC3)c3ccccc23)cc1 [doramapimod]
Procedure, shortened: as §1

bafetinib = compound: Cc1ccc(NC(=O)c2ccc(CN3CC[C@H](N(C)C)C3)c(C(F)(F)F)c2)cc1Nc1nccc(-c2cncnc2)n1 [bafetinib]
Procedure, shortened: as §1

[6] = compound: Cc1cccc(CC(=O)N2CCc3c2ccc(-c2cn(C)c4ncnc(N)c24)c3F)n1
Procedure, shortened: as §1

Measured: log2 fold change

PDCD4 (UniProt Q53EL6)
inactive: alvocidib 0.01 | Tubastatin A -0.033 | [1] 0.017 | defactinib 0.002 | [2] 0.019 | encorafenib 0.019 | [3] -0.034 | alisertib -0.005 | [4] 0.015 | gefitinib -0.003 | lapatinib -0.026 | pictilisib -0.003 | crizotinib -0.055 | [5] -0.051 | duvelisib -0.022 | gandotinib 0.009 | tozasertib -0.002 | doramapimod 0.011 | bafetinib -0.038 | [6] 0.062

PRKD2 isoform 3 (UniProt Q9BZL6)
inactive: alvocidib 0.01 | Tubastatin A -0.145 | [1] -0.125 | defactinib 0.24 | [2] 0.024 | encorafenib 0.091 | [3] -0.001 | alisertib -0.028 | [4] 0.238 | gefitinib -0.165 | lapatinib 0.087 | pictilisib -0.009 | crizotinib -0.043 | [5] -0.047 | duvelisib 0.05 | gandotinib -0.15 | tozasertib 0.019 | doramapimod -0.002 | bafetinib 0.02 | [6] -0.01

PIKFYVE (UniProt Q9Y2I7)
Chain of UniProt Q9Y2I7 (Q9Y2I7 whole entry, looked up): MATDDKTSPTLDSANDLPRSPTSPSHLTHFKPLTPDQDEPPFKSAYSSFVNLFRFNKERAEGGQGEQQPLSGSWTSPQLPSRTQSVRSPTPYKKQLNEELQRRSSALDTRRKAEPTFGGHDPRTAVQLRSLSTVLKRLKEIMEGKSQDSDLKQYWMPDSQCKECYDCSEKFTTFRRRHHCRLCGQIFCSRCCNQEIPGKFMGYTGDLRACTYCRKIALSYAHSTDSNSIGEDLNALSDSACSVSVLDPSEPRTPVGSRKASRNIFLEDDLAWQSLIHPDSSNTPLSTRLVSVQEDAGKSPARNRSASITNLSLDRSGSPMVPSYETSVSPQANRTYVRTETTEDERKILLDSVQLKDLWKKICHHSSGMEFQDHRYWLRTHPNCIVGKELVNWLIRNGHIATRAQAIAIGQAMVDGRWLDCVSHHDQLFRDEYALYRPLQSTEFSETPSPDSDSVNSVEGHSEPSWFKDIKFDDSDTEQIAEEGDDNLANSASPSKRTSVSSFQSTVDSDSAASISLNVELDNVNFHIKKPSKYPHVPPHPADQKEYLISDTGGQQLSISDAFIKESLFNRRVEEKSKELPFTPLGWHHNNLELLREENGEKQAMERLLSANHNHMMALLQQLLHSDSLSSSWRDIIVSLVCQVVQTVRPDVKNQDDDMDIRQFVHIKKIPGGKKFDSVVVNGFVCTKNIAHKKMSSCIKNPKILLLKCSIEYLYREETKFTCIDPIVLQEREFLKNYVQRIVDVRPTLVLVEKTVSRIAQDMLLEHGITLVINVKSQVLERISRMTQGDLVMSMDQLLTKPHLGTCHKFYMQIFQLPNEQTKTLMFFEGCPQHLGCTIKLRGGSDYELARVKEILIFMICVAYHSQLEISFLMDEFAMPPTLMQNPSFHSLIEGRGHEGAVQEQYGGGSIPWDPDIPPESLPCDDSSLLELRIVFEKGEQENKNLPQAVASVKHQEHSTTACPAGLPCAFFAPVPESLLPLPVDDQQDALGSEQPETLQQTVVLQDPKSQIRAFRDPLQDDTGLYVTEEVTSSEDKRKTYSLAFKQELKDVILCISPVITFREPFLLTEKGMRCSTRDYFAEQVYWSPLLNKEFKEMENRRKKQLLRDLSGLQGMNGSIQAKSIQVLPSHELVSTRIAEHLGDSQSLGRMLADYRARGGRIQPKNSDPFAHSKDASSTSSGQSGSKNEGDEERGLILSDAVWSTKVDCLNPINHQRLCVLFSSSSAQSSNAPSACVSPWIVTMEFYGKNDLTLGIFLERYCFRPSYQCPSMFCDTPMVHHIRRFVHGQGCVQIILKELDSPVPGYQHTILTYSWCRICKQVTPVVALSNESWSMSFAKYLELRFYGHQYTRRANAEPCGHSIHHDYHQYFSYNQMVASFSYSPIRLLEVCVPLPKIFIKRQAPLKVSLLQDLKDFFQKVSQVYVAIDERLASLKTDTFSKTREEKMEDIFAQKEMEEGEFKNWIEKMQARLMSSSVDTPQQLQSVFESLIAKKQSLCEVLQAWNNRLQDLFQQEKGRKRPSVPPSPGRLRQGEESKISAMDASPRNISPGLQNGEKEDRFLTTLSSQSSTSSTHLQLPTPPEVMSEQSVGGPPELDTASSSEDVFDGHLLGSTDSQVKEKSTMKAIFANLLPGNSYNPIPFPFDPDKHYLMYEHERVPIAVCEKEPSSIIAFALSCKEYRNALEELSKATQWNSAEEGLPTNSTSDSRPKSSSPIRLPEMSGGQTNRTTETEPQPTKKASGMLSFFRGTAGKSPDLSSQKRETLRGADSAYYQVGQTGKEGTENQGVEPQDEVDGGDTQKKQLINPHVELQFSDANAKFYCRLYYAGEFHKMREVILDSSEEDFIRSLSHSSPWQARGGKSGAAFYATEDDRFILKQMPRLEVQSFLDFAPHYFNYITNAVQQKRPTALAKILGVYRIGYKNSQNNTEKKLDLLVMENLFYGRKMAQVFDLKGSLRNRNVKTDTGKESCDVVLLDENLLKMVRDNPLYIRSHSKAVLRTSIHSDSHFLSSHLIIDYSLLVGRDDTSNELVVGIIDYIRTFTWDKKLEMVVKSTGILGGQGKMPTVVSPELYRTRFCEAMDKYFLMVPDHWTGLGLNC
inactive: alvocidib -0.049 | Tubastatin A -0.126 | [1] 0.032 | defactinib 0.078 | [2] -0.031 | encorafenib 0.044 | [3] 0.088 | alisertib 0.031 | [4] 0.004 | gefitinib -0.005 | lapatinib -0.039 | pictilisib -0.06 | crizotinib -0.002 | [5] -0.058 | duvelisib -0.013 | gandotinib 0.01 | tozasertib -0.014 | doramapimod 0.029 | bafetinib -0.053 | [6] 0.066

PXMP4 (UniProt Q9Y6I8)
Chain of UniProt Q9Y6I8 (Q9Y6I8 whole entry, looked up): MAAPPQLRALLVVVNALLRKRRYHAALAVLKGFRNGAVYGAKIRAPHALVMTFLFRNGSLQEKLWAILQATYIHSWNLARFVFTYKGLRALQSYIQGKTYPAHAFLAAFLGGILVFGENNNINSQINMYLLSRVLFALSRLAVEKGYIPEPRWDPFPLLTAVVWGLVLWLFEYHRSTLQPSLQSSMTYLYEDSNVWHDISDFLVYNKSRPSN
active: [2] 0.736
inactive: alvocidib 0 | Tubastatin A -0.015 | [1] 0.012 | defactinib -0.028 | encorafenib 0.033 | [3] 0.092 | alisertib -0.039 | [4] -0.009 | gefitinib -0.039 | lapatinib -0.071 | pictilisib 0.066 | crizotinib -0.29 | [5] -0.068 | duvelisib -0.112 | gandotinib -0.221 | tozasertib -0.034 | doramapimod 0.238 | bafetinib -0.148 | [6] 0.194

PPP2R3C (UniProt Q969Q6)
Chain of UniProt Q969Q6 (Q969Q6 whole entry, looked up): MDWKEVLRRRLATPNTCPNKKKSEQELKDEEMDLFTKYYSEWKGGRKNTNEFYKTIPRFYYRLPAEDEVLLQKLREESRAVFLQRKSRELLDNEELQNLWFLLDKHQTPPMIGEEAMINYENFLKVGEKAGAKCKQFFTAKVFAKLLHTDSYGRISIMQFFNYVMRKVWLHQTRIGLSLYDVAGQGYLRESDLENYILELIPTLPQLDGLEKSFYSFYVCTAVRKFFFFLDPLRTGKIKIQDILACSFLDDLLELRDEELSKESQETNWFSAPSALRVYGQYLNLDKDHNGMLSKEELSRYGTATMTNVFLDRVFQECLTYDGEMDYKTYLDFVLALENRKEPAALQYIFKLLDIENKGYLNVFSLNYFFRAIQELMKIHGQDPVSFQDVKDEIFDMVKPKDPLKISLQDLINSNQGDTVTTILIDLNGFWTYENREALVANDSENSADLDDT
inactive: alvocidib -0.018 | Tubastatin A -0.145 | [1] -0.046 | defactinib 0.072 | [2] 0.081 | encorafenib 0.105 | [3] 0.013 | alisertib 0.069 | [4] -0.23 | gefitinib 0.105 | lapatinib 0.048 | pictilisib -0.029 | [5] -0.1 | duvelisib 0.028 | gandotinib -0.097 | tozasertib 0.036 | bafetinib 0.022 | [6] 0.023

PI4KA (UniProt P42356)
Chain of UniProt P42356 (P42356 whole entry, looked up): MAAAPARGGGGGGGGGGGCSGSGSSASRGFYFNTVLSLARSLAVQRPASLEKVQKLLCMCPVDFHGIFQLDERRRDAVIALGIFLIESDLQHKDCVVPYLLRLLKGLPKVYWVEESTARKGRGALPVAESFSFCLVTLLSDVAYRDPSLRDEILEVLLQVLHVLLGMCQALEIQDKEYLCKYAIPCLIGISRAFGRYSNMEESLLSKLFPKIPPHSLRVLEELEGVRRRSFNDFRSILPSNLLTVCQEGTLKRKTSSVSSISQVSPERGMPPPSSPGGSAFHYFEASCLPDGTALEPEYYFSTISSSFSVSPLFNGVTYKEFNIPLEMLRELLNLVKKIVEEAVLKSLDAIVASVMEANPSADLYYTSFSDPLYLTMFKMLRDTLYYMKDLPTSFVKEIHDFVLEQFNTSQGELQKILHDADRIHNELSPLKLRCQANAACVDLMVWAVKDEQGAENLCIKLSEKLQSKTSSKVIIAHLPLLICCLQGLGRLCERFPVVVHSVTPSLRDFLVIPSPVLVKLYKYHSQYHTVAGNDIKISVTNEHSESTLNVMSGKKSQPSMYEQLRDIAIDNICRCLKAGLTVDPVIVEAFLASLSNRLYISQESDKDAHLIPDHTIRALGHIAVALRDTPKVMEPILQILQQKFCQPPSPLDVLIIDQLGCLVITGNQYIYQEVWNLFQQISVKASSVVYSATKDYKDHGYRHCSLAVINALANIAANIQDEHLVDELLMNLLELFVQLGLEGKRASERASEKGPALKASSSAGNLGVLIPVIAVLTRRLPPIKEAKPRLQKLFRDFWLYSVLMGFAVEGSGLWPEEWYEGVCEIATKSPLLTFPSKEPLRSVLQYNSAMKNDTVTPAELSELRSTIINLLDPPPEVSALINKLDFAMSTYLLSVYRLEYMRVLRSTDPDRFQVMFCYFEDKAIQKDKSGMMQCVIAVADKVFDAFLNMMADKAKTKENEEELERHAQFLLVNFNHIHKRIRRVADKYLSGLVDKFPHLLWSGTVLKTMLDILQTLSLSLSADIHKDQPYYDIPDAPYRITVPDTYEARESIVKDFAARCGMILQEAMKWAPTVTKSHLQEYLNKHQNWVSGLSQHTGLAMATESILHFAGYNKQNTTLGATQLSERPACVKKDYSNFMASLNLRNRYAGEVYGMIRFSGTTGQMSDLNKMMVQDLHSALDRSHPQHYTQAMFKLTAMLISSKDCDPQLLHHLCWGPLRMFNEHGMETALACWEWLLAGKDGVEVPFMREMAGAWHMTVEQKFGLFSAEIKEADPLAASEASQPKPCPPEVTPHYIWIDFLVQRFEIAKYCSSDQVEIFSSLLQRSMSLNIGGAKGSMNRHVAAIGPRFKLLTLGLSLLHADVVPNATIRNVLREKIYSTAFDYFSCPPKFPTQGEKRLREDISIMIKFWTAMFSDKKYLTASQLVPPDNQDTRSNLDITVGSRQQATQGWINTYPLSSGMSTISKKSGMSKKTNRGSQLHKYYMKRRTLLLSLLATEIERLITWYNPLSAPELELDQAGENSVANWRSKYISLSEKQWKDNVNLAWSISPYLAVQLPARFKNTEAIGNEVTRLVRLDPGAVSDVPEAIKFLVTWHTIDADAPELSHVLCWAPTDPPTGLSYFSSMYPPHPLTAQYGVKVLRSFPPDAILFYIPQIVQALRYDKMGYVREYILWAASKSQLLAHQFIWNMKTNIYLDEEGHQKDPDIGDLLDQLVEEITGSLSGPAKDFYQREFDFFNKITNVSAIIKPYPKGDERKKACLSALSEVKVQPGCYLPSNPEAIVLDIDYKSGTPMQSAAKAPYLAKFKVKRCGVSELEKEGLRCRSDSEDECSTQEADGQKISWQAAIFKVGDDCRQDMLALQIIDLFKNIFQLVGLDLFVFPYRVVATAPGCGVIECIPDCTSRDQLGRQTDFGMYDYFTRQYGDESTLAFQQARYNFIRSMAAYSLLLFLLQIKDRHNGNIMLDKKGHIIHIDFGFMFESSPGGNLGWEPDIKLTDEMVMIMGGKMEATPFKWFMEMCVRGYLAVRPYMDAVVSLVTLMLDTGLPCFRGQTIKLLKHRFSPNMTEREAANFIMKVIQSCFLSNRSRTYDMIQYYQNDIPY
inactive: alvocidib -0.006 | Tubastatin A -0.165 | [1] 0.035 | defactinib 0.006 | [2] -0.029 | encorafenib 0.026 | [3] -0.005 | alisertib 0.028 | [4] 0.019 | gefitinib 0 | lapatinib -0.03 | pictilisib 0.097 | crizotinib -0.005 | [5] -0.043 | duvelisib 0.189 | gandotinib -0.033 | tozasertib 0.013 | doramapimod -0.002 | bafetinib -0.075 | [6] 0.073

PPP2CA (UniProt P67775)
inactive: alvocidib -0.062 | Tubastatin A -0.018 | [1] 0.026 | defactinib -0.064 | [2] -0.019 | encorafenib 0.128 | alisertib -0.016 | [4] -0.013 | gefitinib -0.009 | lapatinib -0.028 | pictilisib -0.001 | crizotinib 0.159 | [5] 0.051 | duvelisib -0.024 | gandotinib -0.022 | tozasertib -0.116 | doramapimod -0.049 | bafetinib 0.053 | [6] 0.03
active: [3] -0.374

PPOX (UniProt P50336)
inactive: alvocidib -0.004 | Tubastatin A -0.124 | [1] 0.257 | defactinib -0.03 | [2] 0.107 | encorafenib -0.017 | [3] 0.076 | alisertib 0.005 | [4] -0.035 | gefitinib -0.043 | pictilisib 0.111 | crizotinib -0.068 | [5] -0.075 | duvelisib 0.04 | tozasertib 0.003 | doramapimod 0.206 | bafetinib -0.028 | [6] 0.11
active: lapatinib 0.379 | gandotinib 0.581

PIM1 isoform 2 (UniProt P11309)
inactive: alvocidib 0.217 | Tubastatin A -0.204 | [1] 0.052 | defactinib 0.035 | [2] -0.152 | encorafenib -0.007 | [3] 0.038 | alisertib -0.017 | gefitinib 0.003 | pictilisib 0.084 | crizotinib -0.107 | [5] 0.096 | duvelisib 0.081 | gandotinib -0.121 | tozasertib 0.046 | doramapimod -0.012 | bafetinib -0.043 | [6] -0.025

POLR2B (UniProt P30876)
inactive: alvocidib -0.008 | Tubastatin A -0.092 | [1] 0.057 | defactinib 0.004 | [2] -0.026 | encorafenib 0.022 | [3] 0.121 | alisertib 0.002 | [4] -0.018 | gefitinib 0.012 | lapatinib 0.009 | pictilisib -0.048 | crizotinib -0.054 | [5] -0.032 | duvelisib 0.001 | gandotinib -0.018 | tozasertib -0.016 | doramapimod 0.046 | bafetinib -0.067 | [6] 0.036

PMS1 (UniProt P54277)
inactive: alvocidib -0.038 | Tubastatin A -0.046 | [1] -0.008 | defactinib 0 | [2] -0.039 | encorafenib 0.046 | [3] 0.022 | alisertib -0.01 | gefitinib 0.049 | pictilisib -0.028 | crizotinib -0.004 | [5] 0.018 | duvelisib 0.018 | gandotinib -0.063 | tozasertib -0.053 | doramapimod -0.03 | bafetinib -0.064 | [6] -0.013

PDIA4, A0A499FI48
active: [5] 1.32
inactive: alvocidib 0.336 | [2] -0.003 | crizotinib -0.063 | duvelisib -0.101 | gandotinib -0.18 | doramapimod -0.039 | [6] -0.154
